# Results taken from PubChem BioAssay (Tox21).
# Records with an inconclusive call do not appear. Entries that show only a call come without a potency. Activity calls are given as the source filed them. Unless noted, calls follow the shape of the dose curve; as a rule, active = well fitted curve in the direction sought with a large enough effect in the repeat runs; inconclusive = weak or mixed curves; inactive = no such curve, though single readings can be large; an effect the other way counts as inactive or inconclusive.
# Columns and labels:
# [1] = target: Retinoic acid receptor RXR-alpha (Homo sapiens) (UniProt P19793); assay: qHTS assay to identify small molecule agonists of the RXR signaling pathway (AID 1159527; calls by dose curve; also: nearly all actives have a fitted effect of over 35% in size; also: potency is read from the fitted curve at half-maximal effect)
# How it was run: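 16 hr incubation of compound-treated RXR-alpha-UAS-bla HEK 293T cells (2% charcoal-stripped FBS, 37 C) preceded a 2 hr room-temperature LiveBLAzer FRET substrate step and blue/green fluorescence measurement.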
# [2] = qHTS assay to identify small molecule agonists of the RXR signaling pathway - cell viability counter screen (AID 1159529);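 also: HEK 293T cells carrying an RXR-alpha UAS beta-lactamase reporter; nearly all actives have a fitted effect of over 50% in size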
# How it was run: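 In this parallel viability measure, GeneBLAzer RXR-alpha HEK 293T cells (2% charcoal-stripped FBS) were given a 5 hr preincubation, treated with compounds 16 hr at 37 C, and read by CellTiter-Glo luminescence.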
# [3] = qHTS assay to identify small molecule antagonists of the retinoic acid receptor (RAR) signaling pathway (AID 1159552; also: nearly all actives have a fitted effect of over 50% in size)
# How it was run: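 C3RL4 RARE-luc cells, overnight plating; retinol 1 uM final added right after compound; 6 hr 37 C; luciferase read at 30 min RT.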
# [4] = qHTS assay to identify small molecule agonists of the retinoic acid receptor (RAR) signaling pathway (AID 1159553); settings: C3RL4 RARE luciferase reporter, agonist, 6 h; activation: at 73.3 µM (top of the series); also: potency is read from the fitted curve at half-maximal effect
# How it was run: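 Luminescence was measured 30 min after luciferase reagent addition at room temperature. Before that, C3RL4 reporter cells (1,000 per well, plated overnight) were treated with compound for 6 hr at 37 C and 5% CO2.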
# [5] = qHTS assay to identify small molecule antagonists of the retinoid acid receptor (RAR) signaling pathway - cell viability counter screen (AID 1159551); also: nearly all actives have a fitted effect of over 35% in size
# How it was run: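 Cytotoxicity counter screen: ATP content quantified by CellTiter-Glo luminescence in C3RL4 cells treated 6 hr at 37 C with compound and retinol (1 uM final). Cells plated at 1,000/well and cultured overnight before dosing.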
# [6] = qHTS assay to identify small molecule antagonists of the estrogen related receptor (ERR) signaling pathway - cell viability counter screen (AID 1224818);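 also: viability measured after 17.5 h of compound exposure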
# How it was run: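 Cytotoxicity counter screen: fluorescence from CellTiter-Fluor, added after 17.5 h compound exposure at 37 C and read 30 min later. ERR cell line seeded at 2,000 cells/well, preincubated 6 h before dosing.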
# [7] = qHTS assay to identify small molecule antagonists of the estrogen related receptor signaling pathway with the pleiotropic PPARgamma coactivator (PGC) cell viability counter screen (AID 1224822)
# How it was run: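 Viability counter-screen read by fluorescence intensity after 30 min with CellTiter-Fluor at 37 C; PGC/ERR reporter cells were exposed to compounds for 17.5 h at 37 C following a 6 h preincubation.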
# Retinoic acid receptor RXR-alpha (Homo sapiens), sequence (P19793 whole entry, looked up): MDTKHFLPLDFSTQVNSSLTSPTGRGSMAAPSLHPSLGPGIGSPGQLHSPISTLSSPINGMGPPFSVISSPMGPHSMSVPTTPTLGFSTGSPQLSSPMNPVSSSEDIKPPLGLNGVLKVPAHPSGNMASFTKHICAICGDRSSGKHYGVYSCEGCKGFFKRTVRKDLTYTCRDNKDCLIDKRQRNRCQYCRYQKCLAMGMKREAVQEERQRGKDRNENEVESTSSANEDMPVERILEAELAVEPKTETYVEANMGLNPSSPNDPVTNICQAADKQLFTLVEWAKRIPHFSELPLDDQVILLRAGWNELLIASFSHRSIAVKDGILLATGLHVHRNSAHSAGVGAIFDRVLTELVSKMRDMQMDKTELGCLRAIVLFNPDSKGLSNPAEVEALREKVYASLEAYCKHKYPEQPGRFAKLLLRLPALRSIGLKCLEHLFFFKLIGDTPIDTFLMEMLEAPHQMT
SMILES,Potency [1],Potency [2],Potency [3],Potency [4],Potency [5],outcome [6],outcome [7]
CCCCCCCCCCC(=O)O,49.6 µM (active),inactive,inactive,inactive,,,
NCCNCCO,inactive,inactive,inactive,inactive,inactive,,
N#[N+]c1ccc2c(S(=O)(=O)[O-])cccc2c1O,inactive,inactive,inactive,inactive,inactive,,
O=C1Cc2cc(Cl)ccc2N1,inactive,inactive,,inactive,inactive,,
CCN(CC)CCNC(=O)COc1ccc(OC)cc1,inactive,inactive,inactive,inactive,,,
C=C(C)CCCC(C)CCO (configuration not stated),inactive,inactive,,inactive,inactive,,
O=C(/C=C/c1ccc(O)c(O)c1)O[C@@H]1C[C@@](OC(=O)/C=C/c2ccc(O)c(O)c2)(C(=O)O)C[C@@H](O)[C@@H]1O,inactive,inactive,inactive,inactive,inactive,,
CC(CN(C)C)C(C)(O)Cc1ccc(Cl)cc1 (configuration not stated),inactive,inactive,,inactive,inactive,,
O=c1c(O)c(-c2ccc(O)cc2)oc2cc(O)cc(O)c12,inactive,inactive,inactive,18.4 µM (active),,,
CN(C)CCN1C(=O)c2ccccc2N(C)c2ccccc21,inactive,inactive,,inactive,inactive,,
CO/N=C(/C(=O)N[C@@H]1C(=O)N2C(C(=O)O)=C(COC(N)=O)CS[C@H]12)c1ccco1,inactive,inactive,inactive,inactive,inactive,,
NC(=O)c1ccncc1,inactive,inactive,inactive,inactive,inactive,,
CC(C)=CCC/C(C)=C/CC/C(C)=C/CCC(=O)OC/C=C(\C)CCC=C(C)C,inactive,inactive,inactive,inactive,,,
NNC(=O)CP(=O)(c1ccccc1)c1ccccc1,inactive,inactive,inactive,inactive,inactive,,
O=c1[nH]c2ccc(Cl)cc2o1,inactive,inactive,inactive,inactive,,,
CCCC(=O)C(=O)O,inactive,inactive,inactive,inactive,,,
CCn1cc(C(=O)O)c(=O)c2cc(F)c(N3CCNCC3)cc21,inactive,inactive,,inactive,inactive,,
CCC(=O)C1CC(C(C)C)CC=C1C (configuration not stated),inactive,inactive,inactive,inactive,inactive,,
OC(CCN1CCCC1)(c1ccccc1)C1CCCCC1 (configuration not stated),inactive,inactive,,inactive,inactive,,

SMILES,Potency [1],Potency [2],Potency [3],Potency [4],Potency [5],outcome [6],outcome [7]
C=COCC(C)C,inactive,inactive,inactive,inactive,,,
CN1C(C(=O)Nc2ccccn2)=C(O)c2sccc2S1(=O)=O,inactive,inactive,inactive,29.8 µM (active),,,
CC[N+](CC)(CCNC(=O)C(=O)NCC[N+](CC)(CC)Cc1ccccc1Cl)Cc1ccccc1Cl,inactive,inactive,inactive,inactive,inactive,,
C1C[C@@H]2[C@H]3CC[C@H](C3)[C@@H]2C1,inactive,inactive,,inactive,inactive,,
CCCCCCCC/C=C\CCCCCCCCO,inactive,inactive,inactive,inactive,inactive,,
C=C1CCC2CC1C2(C)C (configuration not stated),inactive,inactive,inactive,inactive,inactive,,
CCOC(=O)/C=C/C(=O)OCC,inactive,inactive,inactive,inactive,inactive,,
O=C1c2ccccc2C(=O)C1c1nc2ccccc2c(Br)c1O,inactive,inactive,inactive,24.3 µM (active),inactive,,
C[C@H]1C[C@H](O)c2ccsc2S1(=O)=O,inactive,inactive,inactive,inactive,inactive,,
COc1cc(C(=O)NCCCCCC(=O)O)cc(OC)c1OC,inactive,inactive,inactive,inactive,inactive,,
C=CCc1ccccc1OCC(O)CNC(C)C (configuration not stated),inactive,inactive,,,inactive,inactive,inactive
O[C@@H]1CO[C@H]2[C@@H]1OC[C@@H]2O,inactive,inactive,,inactive,inactive,,
N#CCc1ccc(Cl)cc1Cl,inactive,inactive,,inactive,,,
CCC1(CO)COCOC1,inactive,inactive,inactive,inactive,inactive,,
C=C1c2cccc(O)c2C(O)=C2C(=O)[C@]3(O)C(O)=C(C(N)=O)C(=O)[C@@H](N(C)C)[C@@H]3[C@@H](O)[C@H]12,inactive,inactive,inactive,inactive,inactive,,
Cc1ccccc1N=C(N)Nc1ccccc1C,inactive,inactive,inactive,inactive,inactive,,
CC(C)=CC(=O)C=C(C)C,inactive,inactive,inactive,inactive,inactive,,
FC(F)(F)c1ccccc1Cl,inactive,inactive,inactive,inactive,inactive,,
